DT40 TDP1 no CPT – qHTS for Inhibitors of human tyrosyl-DNA phosphodiesterase 1 (TDP1): qHTS in cells in absence of CPT; DT40 Tdp1-/- hTDP1 cells, no CPT, ATP luminescence, 48 h; Potency, µM (highest dose often 46.2 µM), inactives show at the highest dose activity change, negative = growth inhibition, most hits filed as inhibitors; actives 15% (n = 420,000); also: nearly all actives have a fitted effect of over 55% in size
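Seeded 400 DT40-hTDP1 cells/well (vehicle DMSO, no 20 nM CPT); pinned compounds; ≥48 hr at 37 °C; CellTiter-Glo luminescence as viability measure.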
HT1080 IDH1KD tx – HT-1080 IDH1 knockdown cell toxicity (counter line); Potency, µM (doses to about 46.1 µM), for inactives: top-dose activity, negative = toxicity, hits mostly cytotoxic; actives 2% (n = 360,000); AID 686971; HT-1080 IDH1 knockdown viability, ATP luminescence, 48 h;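 also: 0% = DMSO wells and -100% = cell-free medium wells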
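In this qHTS, HT-1080 cells depleted of IDH1 are exposed for 48 h at 37 °C to compound titrations. Toxicity is scored from CellTiter-Glo luminescence, with DMSO as full viability and medium alone as none.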
KB-3-1 tox – kills parental KB-3-1 adenocarcinoma cells; actives 1.4% (n = 400,000); KB-3-1 viability, CellTiter-Glo ATP luminescence, 72 h; AID 1347075; Potency, µM (titrated, usually from 46.1 µM), most hits filed as cytotoxic; also: nearly all actives have a fitted effect of over 60% in size
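Screening of KB-3-1 cells (DMEM, 10% FBS, phenol-red free) ran from lowest to highest compound concentration; after 72 h at 37 °C viability was read luminescently and curves fitted.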
KB-V1 MDR tox – kills drug-selected multidrug resistant KB-V1 cells; KB-V1 MDR cells viability, CellTiter-Glo, 72 h; Potency, µM (titrated, usually from 46.1 µM), hits mostly cytotoxic; actives 3.4% (n = 400,000); also: nearly all actives have a fitted effect of over 60% in size
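Luminescent ATP read-out (CellTiter-Glo, 10 min) measures survival of drug-selected KB-V1 MDR cells after 72 h, 37 degrees C compound exposure. Medium: phenol-red-free DMEM, 10% FBS. Values from fitted concentration-response curves.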
HT1080NT lethal – kills 2HG-producing HT-1080-NT fibrosarcoma cells; actives 1.6% (n = 360,000); AID 686970; HT-1080-NT fibrosarcoma viability, CellTiter-Glo ATP luminescence, 48 h; Potency, µM (series often up to 46.1 µM), without a hit: top-dose activity, negative = less viability, actives largely listed as cytotoxic;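 also: NT is the 2HG producing partner of a matched IDH1 knockdown line; 0% = DMSO-treated cells and -100% = media-only wells without cells; nearly all actives have a fitted effect of over 55% in size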
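Viability by CellTiter-Glo luminescence after 48 h compound exposure at 37C of HT-1080-NT cells (750/well, RPMI, 5% FBS). % activity scaled between DMSO wells and medium-only wells, then curve-fitted and categorized by curve class.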
TDP1 cell CPT – DT40-hTDP1 cell growth loss with CPT; chicken DT40 Tdp1-/-;hTDP1 cells + 20 nM CPT, ATP luminescence, 48 h; Potency, µM (top dose mostly 46.2 µM), for inactives: top-dose activity change, negative = growth inhibition, usual class: inhibitors; actives 12% (n = 420,000); AID 686979; also: nearly all actives have a fitted effect of over 55% in size
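Chicken DT40 Tdp1-/- cells stably complemented with human TDP1 were seeded at 400 cells/well in medium containing 20 nM camptothecin, exposed to pin-transferred compounds, and grown at 37 °C for at least 48 hr. Viability was read as ATP luminescence.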
* hit, by the source's call; i = inactive; u = inconclusive; x = no result given; ! = not active in a repeat; [ ] = another dose, or the depositor's remark. Compounds with a hit are over-represented: about 19% of the library has one in this group of screens. Calls follow the shape of the dose curve; as a rule, active = well fitted curve in the direction sought with a large enough effect; inconclusive = small, poorly fitted or top-dose-only effect, or another doubt; inactive = no such curve, though single readings can be large; an effect the other way counts as inactive or inconclusive. Unless noted, % is scaled to controls: 0 for no effect and ±100 for the full control effect; potency is read from the fitted curve at half-maximal effect.

SMILES	DT40 TDP1 no CPT	HT1080 IDH1KD tx	KB-3-1 tox	KB-V1 MDR tox	HT1080NT lethal	TDP1 cell CPT
COc1ccc(C(=O)/C=C2\NCCc3cc(OC)c(OC)cc32)cc1OC	16.4µM*	u	i	i	-27.7%	16.4µM*
COc1cccc(OCC(Cn2c(C)nc3ccccc32)OC(C)=O)c1 (stereo not drawn)	8.2µM*	u	i	i	u	u
CCOC(=O)C1=C(C)NC(=O)NC1c1ccc(N(C)C)cc1 (stereo not drawn)	-5.3%	-1.3%	i	i	-1.7%	-2.1%
O=C(Nc1ccc(N2CCOCC2)c(S(=O)(=O)Nc2ccc(Cl)cc2)c1)c1ccc(=O)[nH]n1	-16.0%	-20.4%	i	i	-22.9%	-22.5%
O=C(NNC(=O)c1ccccc1C(F)(F)F)c1csc(N2CCOCC2)n1	0.6%	10.2%	i	i	5.3%	3.7%
COc1ccc(-c2nn(-c3ccccc3)cc2/C=N/NC(=O)c2cccc(S(=O)(=O)Nc3ccccc3OC)c2)cc1	-20.4%	-4.1%	i	i	-5.5%	-23.4%
CN1CCC(N(C)S(=O)(=O)c2ccc(NC(=O)c3ccc(S(=O)(=O)N(C)C)cc3)cc2)CC1	-27.0%	15.9%	i	i	5.5%	-0.3%
Cc1ccc2c(CNCc3cccc(Cl)c3)c(C(=O)O)n(Cc3ccc(F)cc3Cl)c2c1	3.26µM*	x	i	i	x	3.26µM*
CCCc1ncc(CN2CCCC(C(=O)Nc3ccc(-c4cccc(OC)c4)cc3)C2)cn1 (stereo not drawn)	u	u	i	i	-34.5%	23.1µM*
CC1=C(C(=O)OC(C)C)[C@@H](c2cccc3nonc23)C([N+](=O)[O-])=C(C)N1	14.6µM*	x	x	x	x	u
COc1ccc(NC(=O)c2cc(C3CCCCN3C(=O)c3ccccc3)on2)c(C)c1 (stereo not drawn)	9.2µM*	-11.4%	i	i	-6.4%	18.4µM*
CCN(Cc1ccccc1)C(=O)Cn1c(=O)n(-c2cccc(C)c2)c(=O)c2c1c1cc(OC)ccc1n2C	16.4µM*	x	i	i	x	11.6µM*
Cc1cccc(NC(=O)CNC(=O)c2ccc3nc[nH]c3c2)c1C	-2.9%	-0.9%	i	i	-0.9%	11.1%
COc1ccc(CCN(C)CCCN2CC(c3ccccc3)CC2=O)cc1OC (stereo not drawn)	5.8%	-7.4%	i	u	-2.8%	-24.7%
CCOC(=O)C1=C(C)NC(C)=C(C(=O)OCC)C1c1cc2ccc(C)cc2[nH]c1=O	u	8.2µM*	6.51µM*	i	18.4µM*	23.1µM*
Cc1ccc2[nH]c(=O)c3cc(C(=O)N(C)c4ccccc4C)sc3c2c1	10.3µM*	7.3%	u	u	0.0%	u
COc1ccc(C(=O)C(C)OC(=O)c2cccc(S(=O)(=O)Nc3cc(Cl)c(OC)cc3OC)c2)cc1 (stereo not drawn)	20.6µM*	-18.8%	i	i	-6.0%	23.1µM*
Cc1c(C)n(Cc2ccc(F)cc2)c2ccc(C(=O)N3CCN(c4ccc(Cl)cc4)CC3)cc12	u	x	i	i	x	18.4µM*
Cc1ccc(C(=O)N(CCc2ccccc2)Cc2ccccc2)cc1S(=O)(=O)N1CCOCC1	23.1µM*	-5.1%	u	u	-23.1%	14.6µM*
Cc1cccc(NC(=O)CSc2nc(C)c(CC(=O)c3ccc(Br)cc3)c(C)c2C#N)c1C	14.6µM*	u	u	u	-12.9%	13µM*
Cc1ccc(Nc2c(-c3cccs3)nc3nc(C)cc(C)n23)cc1	u	x	i	i	x	23.1µM*
CCOc1ccc(CCNC(=O)c2sc3ncccc3c2-n2cccc2)cc1OCC	u	x	i	u	x	25.9µM*
Cc1nn2c(=O)cc(COc3ccc(/C=C(\C#N)C(=O)Nc4ccccc4C)cc3)nc2s1	u	x	i	i	x	13.6%

Compound activity as filed in PubChem.
